# Data from PubChem BioAssay (NCATS).
# Values without a mark were called inactive. Results filed as inconclusive are left out. Calls of active or inactive are those of the source. Unless noted, calls come from the whole dose curve; as a rule, active = well fitted curve in either direction with a large enough effect (not every such curve was filed as active); inconclusive = small, poorly fitted or top-dose-only effect, or another doubt; inactive = flat fitted curve, though single readings scatter.
# Tests used:
# [1] = molecular target: Lysosomal acid glucosylceramidase (Homo sapiens) (UniProt P04062); assay: Glucocerebrosidase-p2 (AID 348; in the data active = potency below about 10 µM; note: potency is the fitted concentration of half-maximal effect); conditions: purified GBA, blue fluorogenic substrate, 40 min
# Sequence of Lysosomal acid glucosylceramidase (Homo sapiens) (P04062 whole entry, looked up): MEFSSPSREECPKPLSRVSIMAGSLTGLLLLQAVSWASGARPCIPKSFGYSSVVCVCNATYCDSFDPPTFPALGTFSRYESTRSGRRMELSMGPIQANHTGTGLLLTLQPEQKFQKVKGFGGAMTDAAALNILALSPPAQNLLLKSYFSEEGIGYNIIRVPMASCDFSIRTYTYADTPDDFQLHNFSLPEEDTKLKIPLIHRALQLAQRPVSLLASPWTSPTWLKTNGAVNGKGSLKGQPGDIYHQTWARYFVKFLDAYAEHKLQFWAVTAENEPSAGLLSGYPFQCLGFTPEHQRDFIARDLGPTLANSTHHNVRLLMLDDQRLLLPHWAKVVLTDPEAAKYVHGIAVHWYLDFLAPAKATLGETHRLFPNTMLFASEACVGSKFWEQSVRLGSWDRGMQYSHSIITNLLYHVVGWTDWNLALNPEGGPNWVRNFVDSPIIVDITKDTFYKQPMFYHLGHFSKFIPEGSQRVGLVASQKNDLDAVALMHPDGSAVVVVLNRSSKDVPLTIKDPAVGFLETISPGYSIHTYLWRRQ
# Method in brief: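 Normal human glucocerebrosidase (0.2 nM) with blue fluorogenic substrate (80 uM final) in citrate/phosphate pH 5.9 with 10mM sodium taurocholate, 0.01% tween-20; 40 min RT, NaOH/glycine stop; fluorescence Ex 365/Em 440; AC50 from a titration from 0.6 nM upwards.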
# [2] = AP1 Signaling Pathway (AID 357); conditions: ME-180 AP-1-bla reporter, EGF-induced, beta-lactamase ratio, 5 h; at 7.69 µM (top of the series) unless noted;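 note: ME-180 reporter cells stimulated with EGF at its EC50 level; % is set by controls: 0 for no effect and ±100 for the full control effect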
# Method in brief: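 A ratiometric CCF4 readout (405 nm excitation; 460 and 530 nm emission) quantified AP-1-driven beta-lactamase in ME-180 cells after 5 h with compound and EC50 EGF; AC50 values were derived for activators and inhibitors.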
# [3] = molecular target: Cytochrome P450 1A2 (Homo sapiens) (UniProt P05177); assay: p450-cyp1a2 (AID 410; calls by dose curve; note: potency is the fitted concentration of half-maximal effect;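 for activity change, negative = inhibition: -100% = full effect of reference inhibitor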); conditions: recombinant CYP1A2, luciferin-ME demethylation, luminescence; series mostly up to 11.4 µM
# Sequence of Cytochrome P450 1A2 (Homo sapiens) (P05177 whole entry, looked up): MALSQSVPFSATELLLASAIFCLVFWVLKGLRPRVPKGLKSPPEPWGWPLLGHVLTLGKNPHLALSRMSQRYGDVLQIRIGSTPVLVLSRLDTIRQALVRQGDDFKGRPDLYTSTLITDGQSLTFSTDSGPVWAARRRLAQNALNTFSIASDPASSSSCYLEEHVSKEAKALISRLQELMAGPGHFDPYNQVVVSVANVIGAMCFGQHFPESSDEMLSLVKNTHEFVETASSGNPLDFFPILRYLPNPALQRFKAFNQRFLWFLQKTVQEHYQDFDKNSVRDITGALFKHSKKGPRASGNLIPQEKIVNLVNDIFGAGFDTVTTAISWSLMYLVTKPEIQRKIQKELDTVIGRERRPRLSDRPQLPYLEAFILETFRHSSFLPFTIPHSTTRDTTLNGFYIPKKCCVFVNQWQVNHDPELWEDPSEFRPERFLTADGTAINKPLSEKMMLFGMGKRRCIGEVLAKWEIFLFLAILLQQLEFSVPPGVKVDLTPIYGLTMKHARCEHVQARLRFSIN
# Method in brief: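 O-Demethylation of luciferin 6' methyl ether by human CYP1A2 is monitored as luciferase luminescence. Substrate sits at Km (100uM); enzyme is 20nM. Values are scaled to 57 uM furafylline as maximal inhibition.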
# [4] = NFAT Signaling Pathway (AID 444); conditions: Jurkat NFAT-bla M1, carbachol, beta-lactamase ratio, 5 h; at 7.69 µM (top of the series) unless noted;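 note: carbachol stimulus at about its EC50 of 1 µM final; % is set by controls: 0 for no effect and ±100 for the full control effect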
# Method in brief: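 Jurkat cells carrying an NFAT-driven β-lactamase reporter and co-transfected muscarinic M1 receptor were treated with compound plus carbachol (1 uM final, an EC50 level) for 5 h at 37 °C. CCF4 loading followed for 1 h at RT; 460/530 nm ratio gave %activity.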
# [5] = molecular target: Glucocorticoid receptor (Homo sapiens) (UniProt P04150); assay: GR-GFP Redistribution (AID 450;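 active = compounds whose dose series gives a full or clear partial fitted curve of increased nuclear translocation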; note: potency is the fitted concentration of half-maximal effect); conditions: U2OS GR-GFP nuclear translocation, laser cytometry, 2 h
# Sequence of Glucocorticoid receptor (Homo sapiens) (P04150 whole entry, looked up, the tested form may be a part): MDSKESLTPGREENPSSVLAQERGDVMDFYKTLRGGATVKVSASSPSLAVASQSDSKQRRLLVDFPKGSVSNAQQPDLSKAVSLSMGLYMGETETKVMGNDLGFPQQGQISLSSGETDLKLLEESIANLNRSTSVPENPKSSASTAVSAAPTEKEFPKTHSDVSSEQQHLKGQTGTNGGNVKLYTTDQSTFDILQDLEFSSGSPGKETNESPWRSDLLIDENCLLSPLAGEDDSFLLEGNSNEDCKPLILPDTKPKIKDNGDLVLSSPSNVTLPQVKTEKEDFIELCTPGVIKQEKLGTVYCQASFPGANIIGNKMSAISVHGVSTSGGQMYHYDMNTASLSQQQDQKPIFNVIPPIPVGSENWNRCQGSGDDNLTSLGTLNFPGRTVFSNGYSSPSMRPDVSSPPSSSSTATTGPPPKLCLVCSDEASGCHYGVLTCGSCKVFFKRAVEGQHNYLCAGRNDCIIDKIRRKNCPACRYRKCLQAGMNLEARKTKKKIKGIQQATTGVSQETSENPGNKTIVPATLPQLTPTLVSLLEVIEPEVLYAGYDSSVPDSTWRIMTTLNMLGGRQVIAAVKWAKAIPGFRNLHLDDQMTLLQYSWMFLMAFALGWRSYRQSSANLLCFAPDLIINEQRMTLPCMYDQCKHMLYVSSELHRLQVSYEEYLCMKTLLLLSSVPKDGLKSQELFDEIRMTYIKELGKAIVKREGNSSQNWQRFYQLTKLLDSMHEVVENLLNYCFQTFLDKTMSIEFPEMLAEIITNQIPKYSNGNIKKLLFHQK
# [6] = molecular target: Glucocorticoid receptor (Homo sapiens) (UniProt P04150); assay: GR-EFC Redistribution (AID 451; calls by dose curve; note: potency is the fitted concentration of half-maximal effect); conditions: CHO-K1 GR-EFC translocation, beta-gal luminescence, 2 h
# Method in brief: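 CHO-K1 cells stably expressing nuclear-localized β-gal enzyme acceptor and GR fused C-terminally to the enzyme donor fragment; ligand-driven nuclear translocation restores β-gal by complementation. Compounds titrated up to 46 uM final, 2 h at 37 °C; luminescence read.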
# [7] = molecular target: Mitogen-activated protein kinase 10 (Mus musculus) (UniProt Q61831); assay: JNK3 AlphaScreen Assay (AID 530); conditions: JNK3 lysate, c-Jun phosphorylation; series mostly up to 11.4 µM;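 note: kinase came from lysate of stimulated human HepG2 cells; signal reports phosphorylation of biotinylated GST-cJun 1-79 at Ser73 with 10 µM ATP; % is set by controls: 0 for no effect and ±100 for the full control effect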
# Method in brief: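 Phosphorylation of biotinylated GST-cJun(1-79) at Ser73 is measured by AlphaScreen proximity luminescence. Enzyme is JNK3 in HepG2 lysates activated with interleukin-1beta and tumor necrosis factor alpha; ATP is 10 uM final.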
# [8] = molecular target: 3',5'-cyclic-AMP phosphodiesterase 4B (Homo sapiens) (UniProt Q07343); assay: qHTS Assay for Inhibitors of PDE-IV (AID 607; active = well fitted activation curve with a large enough effect in the main read-out, with a control signal flat, not every such curve was filed as active; note: % of control where 0% means no effect); conditions: HEK293 ACTOne CNG channel cells, membrane potential fluorescence; series mostly up to 22.9 µM
# Sequence of 3',5'-cyclic-AMP phosphodiesterase 4B (Homo sapiens) (Q07343 whole entry, looked up): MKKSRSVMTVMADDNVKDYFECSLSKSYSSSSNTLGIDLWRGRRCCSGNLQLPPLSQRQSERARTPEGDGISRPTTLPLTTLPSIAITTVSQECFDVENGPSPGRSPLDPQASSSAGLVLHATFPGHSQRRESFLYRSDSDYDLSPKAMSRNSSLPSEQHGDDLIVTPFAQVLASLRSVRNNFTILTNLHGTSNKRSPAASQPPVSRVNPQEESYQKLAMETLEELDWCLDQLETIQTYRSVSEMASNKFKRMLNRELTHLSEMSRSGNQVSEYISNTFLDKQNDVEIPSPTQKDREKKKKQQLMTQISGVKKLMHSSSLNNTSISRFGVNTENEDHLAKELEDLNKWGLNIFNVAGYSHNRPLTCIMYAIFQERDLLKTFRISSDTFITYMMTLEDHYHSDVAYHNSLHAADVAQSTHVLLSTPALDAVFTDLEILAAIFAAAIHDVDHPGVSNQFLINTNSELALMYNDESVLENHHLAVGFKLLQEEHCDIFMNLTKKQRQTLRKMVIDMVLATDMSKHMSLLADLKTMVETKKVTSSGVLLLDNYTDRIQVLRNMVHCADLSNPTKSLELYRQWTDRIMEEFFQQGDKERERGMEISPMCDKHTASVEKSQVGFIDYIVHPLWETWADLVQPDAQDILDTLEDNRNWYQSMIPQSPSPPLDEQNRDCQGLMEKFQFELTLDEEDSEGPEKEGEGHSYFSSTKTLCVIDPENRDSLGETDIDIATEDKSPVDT
# Method in brief: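 ACTOne HEK293 cells carry a modified cAMP-gated CNG channel and express endogenous PDE4; plated 1000 cells/well, compounds up to 22.9 uM final. Membrane-potential dye fluorescence (ex 535/em 590) was read; parental cells received 10 uM forskolin + 100 uM RO 20-1724.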
# [9] = molecular target: Cytochrome P450 3A4 (Homo sapiens) (UniProt P08684); assay: qHTS Assay for Activators of Cytochrome P450 3A4 (AID 885; active = well fitted curve in the direction sought with a large enough effect; an effect the other way counts as inactive or inconclusive; note: nearly all actives have a fitted effect of over 65% in size); conditions: recombinant CYP3A4, Luciferin-PPXE luminescence, 60 min; series mostly up to 11.4 µM
# Sequence of Cytochrome P450 3A4 (Homo sapiens) (P08684 whole entry, looked up): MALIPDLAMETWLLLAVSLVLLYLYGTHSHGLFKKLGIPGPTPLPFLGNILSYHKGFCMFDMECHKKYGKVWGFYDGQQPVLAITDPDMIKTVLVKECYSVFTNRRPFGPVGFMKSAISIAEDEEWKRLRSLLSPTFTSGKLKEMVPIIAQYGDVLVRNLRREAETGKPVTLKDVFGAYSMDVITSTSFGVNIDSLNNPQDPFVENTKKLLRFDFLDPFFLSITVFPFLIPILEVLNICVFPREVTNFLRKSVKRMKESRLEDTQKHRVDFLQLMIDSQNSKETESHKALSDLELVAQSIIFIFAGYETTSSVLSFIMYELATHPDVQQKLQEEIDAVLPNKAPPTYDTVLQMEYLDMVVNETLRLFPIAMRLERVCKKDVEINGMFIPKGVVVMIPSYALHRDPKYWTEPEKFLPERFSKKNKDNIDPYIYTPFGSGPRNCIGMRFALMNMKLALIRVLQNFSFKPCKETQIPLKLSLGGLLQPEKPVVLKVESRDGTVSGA
# Method in brief: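 CYP3A4 activity: Luciferin-PPXE O-dealkylation, 25uM substrate, 200mM KPO4, RT throughout. Read-out is luciferase luminescence; higher values reflect activation.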
# [10] = molecular target: Cytochrome P450 2C9 (Homo sapiens) (UniProt P11712); assay: qHTS Assay for Inhibitors and Substrates of Cytochrome P450 2C9 (AID 883; active = well fitted curve in the direction sought with a large enough effect; an effect the other way counts as inactive or inconclusive; note: potency is the fitted concentration of half-maximal effect; nearly all actives have a fitted effect of over 60% in size); conditions: recombinant CYP2C9, luciferin-H luminescence, 60 min; series mostly up to 11.4 µM
# Sequence of Cytochrome P450 2C9 (Homo sapiens) (P11712 whole entry, looked up): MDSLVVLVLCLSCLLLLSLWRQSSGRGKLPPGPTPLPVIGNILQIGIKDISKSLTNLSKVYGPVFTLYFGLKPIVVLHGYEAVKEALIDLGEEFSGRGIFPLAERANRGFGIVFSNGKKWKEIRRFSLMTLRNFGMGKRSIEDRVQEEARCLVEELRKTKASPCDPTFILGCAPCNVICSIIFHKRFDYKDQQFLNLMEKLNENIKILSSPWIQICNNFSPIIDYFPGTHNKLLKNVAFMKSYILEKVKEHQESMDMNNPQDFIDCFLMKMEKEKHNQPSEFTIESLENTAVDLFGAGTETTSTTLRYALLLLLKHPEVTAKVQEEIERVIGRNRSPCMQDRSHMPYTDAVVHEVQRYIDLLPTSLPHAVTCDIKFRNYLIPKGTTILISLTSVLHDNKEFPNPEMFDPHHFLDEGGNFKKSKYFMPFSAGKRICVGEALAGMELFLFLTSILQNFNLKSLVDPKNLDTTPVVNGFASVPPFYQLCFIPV
# Method in brief: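 A luminogenic readout tracked human CYP2C9 (10nM) converting deoxyluciferin (100uM, at KM) in 25mM KPO4 during 60 min at 37C with regenerated NADPH. Values normalized to 57uM sulphaphenazole as complete inhibition.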
# [11] = molecular target: Cytochrome P450 3A4 (Homo sapiens) (UniProt P08684); assay: qHTS Assay for Inhibitors and Substrates of Cytochrome P450 3A4 (AID 884; active = well fitted curve in the direction sought with a large enough effect; an effect the other way counts as inactive or inconclusive; note: potency is the fitted concentration of half-maximal effect; nearly all actives have a fitted effect of over 50% in size); conditions: recombinant CYP3A4, Luciferin-PPXE luminescence; series mostly up to 57.1 µM
# Method in brief: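 Luminescent readout of luciferin produced by CYP3A4 (20 nM) dealkylation of Luciferin-PPXE, 25 uM (its KM). NADPH-driven reaction ran 60 min at RT after 10 min compound preincubation; data scaled to 57 uM ketoconazole as 100% inhibition.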
# [12] = molecular target: Cytochrome P450 2D6 (Homo sapiens) (UniProt P10635); assay: qHTS Assay for Inhibitors and Substrates of Cytochrome P450 2D6 (AID 891; active = well fitted curve in the direction sought with a large enough effect; an effect the other way counts as inactive or inconclusive; note: nearly all actives have a fitted effect of over 60% in size; note: potency is the fitted concentration of half-maximal effect;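 for activity change, negative = inhibition: luciferin methyl ether substrate demethylated by CYP2D6 with NADPH regeneration; % is set by controls: 0 for no effect and ±100 for the full control effect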); conditions: recombinant CYP2D6, luciferin-ME EGE luminescence; series mostly up to 11.4 µM
# Sequence of Cytochrome P450 2D6 (Homo sapiens) (P10635 whole entry, looked up): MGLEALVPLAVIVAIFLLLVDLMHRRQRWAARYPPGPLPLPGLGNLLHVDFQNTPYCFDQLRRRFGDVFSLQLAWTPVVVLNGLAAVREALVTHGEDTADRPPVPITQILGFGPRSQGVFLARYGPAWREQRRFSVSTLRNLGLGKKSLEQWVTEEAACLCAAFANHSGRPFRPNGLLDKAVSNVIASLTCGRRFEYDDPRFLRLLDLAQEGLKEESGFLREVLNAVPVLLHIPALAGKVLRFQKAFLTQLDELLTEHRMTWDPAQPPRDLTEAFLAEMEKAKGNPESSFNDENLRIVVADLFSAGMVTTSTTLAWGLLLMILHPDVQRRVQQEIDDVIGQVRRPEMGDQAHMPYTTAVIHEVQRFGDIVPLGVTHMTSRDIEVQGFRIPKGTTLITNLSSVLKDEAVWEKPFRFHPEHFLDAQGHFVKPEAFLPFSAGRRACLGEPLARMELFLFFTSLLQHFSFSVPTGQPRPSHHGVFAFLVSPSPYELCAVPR
# Method in brief: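 Luminescent read-out of luciferin formed by 5 nM human CYP2D6 demethylating 30 uM Luciferin-ME EGE (Km level) over 60 min at room temperature after NADPH regeneration addition. Data normalized to full inhibition by 1.43 uM quinidine.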
# [13] = molecular target: Cytochrome P450 2C19 (Homo sapiens) (UniProt P33261); assay: qHTS Assay for Inhibitors and Substrates of Cytochrome P450 2C19 (AID 899; active = well fitted curve in the direction sought with a large enough effect; an effect the other way counts as inactive or inconclusive; note: nearly all actives have a fitted effect of over 60% in size; note: potency is the fitted concentration of half-maximal effect); conditions: recombinant CYP2C19, luciferin-H EGE luminescence; series mostly up to 11.4 µM
# Sequence of Cytochrome P450 2C19 (Homo sapiens) (P33261 whole entry, looked up): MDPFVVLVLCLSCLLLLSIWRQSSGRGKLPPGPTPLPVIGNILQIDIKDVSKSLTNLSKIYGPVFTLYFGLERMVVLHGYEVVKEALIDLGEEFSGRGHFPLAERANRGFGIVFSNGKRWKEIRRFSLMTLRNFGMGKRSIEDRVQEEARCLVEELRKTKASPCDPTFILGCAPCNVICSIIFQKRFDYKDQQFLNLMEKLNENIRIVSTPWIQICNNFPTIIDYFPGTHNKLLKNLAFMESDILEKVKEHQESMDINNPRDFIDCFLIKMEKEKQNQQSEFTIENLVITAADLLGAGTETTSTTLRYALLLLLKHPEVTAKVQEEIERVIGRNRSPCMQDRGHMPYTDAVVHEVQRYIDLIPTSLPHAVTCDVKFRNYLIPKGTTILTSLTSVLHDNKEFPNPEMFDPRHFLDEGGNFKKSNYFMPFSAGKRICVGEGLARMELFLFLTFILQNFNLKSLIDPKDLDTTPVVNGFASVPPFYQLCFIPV
# Method in brief: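 NADPH-dependent conversion of Luciferin-H EGE (10uM, at KM) by 5nM enzyme in 50mM KPO4, 60 min at 37C following 10 min compound preincubation. Stopped with luciferin detection buffer; luminescence read after 20 min.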
# [14] = qHTS Assay for Identification of Small Molecule Agonists for Hypoxia Response Element Signaling Pathway (AID 914; active = well fitted activation curve with a large enough effect in the signal ratio, with a control signal flat, not every such curve was filed as active; the % refers to the signal ratio; note: % of control where 0% means no effect); conditions: ME-180 (cervical carcinoma) HRE-bla reporter, beta-lactamase ratio, CoCl2, 17 h; activation: hits give high values
# Method in brief: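 HRE-bla ME-180 cells, overnight plating in Opti-MEM with 0.5% dialyzed FBS; cpd titration + EC50 CoCl2, 17 h, 37 degrees Celsius; CCF4 2.5 h RT; 460/530 nm ratio; AC50.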
Compound,Potency [1],"activity change, negative = inhibition [2]",Potency [3],"activity change, negative = inhibition [4]",Potency [5],Potency [6],Potency [7],Potency [8],Potency [9],Potency [10],Potency [11],Potency [12],"activity change, negative = inhibition [3]",Potency [13],activation [14]
COCCn1c(=O)c(-c2ccc(OC)cc2)nc2cnc(OC)nc21,> 11.4 µM,2.45%,3.16 µM (active),8.31%,> 9.22 µM,> 46 µM,inactive,inactive,inactive,,,,,,
Cc1c2cnccc2c(C)c2c1c1ccccc1n2CCOC(=O)c1ccccc1,> 11.4 µM,2.26%,0.0794 µM (active),-4.41%,> 46 µM,> 9.22 µM,inactive,inactive,inactive,3.16 µM (active),0.631 µM (active),3.16 µM (active),,,
Cc1cccc(C)c1NC(=O)Nc1ccc(S(N)(=O)=O)cc1,> 11.4 µM,3.48%,,11%,> 46 µM,> 9.22 µM,inactive,inactive,,,,,-10.8% [at 2.29 µM],,
c1c[nH]c(CN2CCOCC2)n1,> 11.4 µM,6.52%,inactive,6.99%,> 46 µM,> 9.22 µM,inactive,inactive,,,,,,,
N[C@@H]1[C@@H]2[C@@H]3C[C@H]4N(CC[C@@]14C(=O)C(=O)O)CC3=CCO[C@@H]2CC(=O)O,> 11.4 µM,-3.74%,inactive,4.96%,> 46 µM,> 9.22 µM,inactive,inactive,,,,,,,
CC(C)=C[C@H]1[C@@H](COC(=O)c2ccccc2Cl)C1(C)C,> 11.4 µM,8.2%,3.98 µM (active),12.7%,> 46 µM,> 9.22 µM,inactive,inactive,,,,,,,
NCCSc1nc2ccccc2s1,> 11.4 µM,1.91%,0.316 µM (active),7.28%,> 46 µM,> 9.22 µM,inactive,inactive,inactive,1.58 µM (active),3.16 µM (active),,,1.58 µM (active),
Cn1c(=O)c2[nH]c(CCCCc3nc4ccccc4[nH]3)nc2n(C)c1=O,> 11.4 µM,-12.7%,inactive,25%,> 46 µM,> 9.22 µM,inactive,inactive,,,,inactive,,inactive,
ON(CCc1ccncc1)Cc1ccccc1,> 11.4 µM,-5.59%,1 µM (active),9.66%,> 46 µM,> 9.22 µM,inactive,inactive,inactive,3.98 µM (active),,,,0.316 µM (active),
Oc1ccc(Cn2c(-c3ccc(O)cc3)nc3ccccc32)cc1,> 11.4 µM,0.507%,inactive,20.6%,> 46 µM,> 9.22 µM,inactive,inactive,,,,,,,
Cc1cc(C)c2c(SCc3ccc(Cl)cc3Cl)nc(N)nc2n1,> 11.4 µM,0.307%,3.16 µM (active),-14.4%,> 46 µM,> 9.22 µM,inactive,inactive,,,,,,,
Cc1ccc(C)c(C(=N)c2ccccc2Cc2ccccc2)c1,> 11.4 µM,1.26%,,-12.9%,> 46 µM,> 9.22 µM,inactive,inactive,inactive,,3.98 µM (active),,-6.8% [at 2.29 µM],,
CN(C)S(=O)(=O)c1nc(Cl)c2[nH]cnc2n1,> 11.4 µM,1.09%,inactive,17.4%,> 46 µM,> 9.22 µM,inactive,inactive,,,,,,,
NC(N)=NC(N)=Nc1ccc(S(N)(=O)=O)cc1,> 11.4 µM,3.63%,inactive,3.86%,> 46 µM,> 9.22 µM,inactive,inactive,,,,,,,
O=C(O)CSc1ccn(Cc2ccccc2)c1,> 11.4 µM,-4.91%,inactive,1.69%,> 46 µM,> 9.22 µM,inactive,inactive,,,,,,inactive,
Cc1cc(SCC(=O)c2ccc(Br)cc2)cc(C)[o+]1,> 11.4 µM,-6.95%,3.98 µM (active),27.1%,> 46 µM,> 9.22 µM,inactive,inactive,,2.51 µM (active),,,,,15.2%
